Pf growth 96h: Primary qHTS for delayed death inhibitors of the malarial parasite plastid, 96 hour incubation; P. falciparum luciferase reporter growth, 96 h; hit rate 6.9% among 320,000; Potency, µM (top dose mostly 28.7 µM), without a hit: at the top dose activity change, negative = inhibition, actives largely listed as inhibitors; further: potency means the concentration at half of the fitted maximal effect; on the % scale 0 is the no-effect control and ±100 the full control effect
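Two parasite generations (96 h, 37 C, 5% CO2) of compound exposure in infected erythrocytes (0.05% parasitemia, 2% hematocrit). Luciferase-reporter P. falciparum; decreased luminescence indicates inhibited growth, aimed at apicoplast-acting delayed death.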
Pf growth 48h: Primary qHTS for delayed death inhibitors of the malarial parasite plastid, 48 hour incubation; P. falciparum luciferase growth in erythrocytes, 48 h; Potency, µM (series often up to 28.7 µM), for inactives: at the top dose activity change, negative = inhibition, hits mostly inhibitors; hit rate 5.9% among 310,000; AID 504832, 2011; further: potency means the concentration at half of the fitted maximal effect; on the % scale 0 is the no-effect control and ±100 the full control effect
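First compound was added to culture medium, then infected red cells at 0.1% parasitemia and 2% hematocrit (final). After incubation at 37 C under 5% CO2, luciferase detection reagent was dispensed and light output recorded.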
HCMV antiviral: qHTS Assay for inhibitors of the human cytomegalovirus (HCMV). HFF cells, HCMV-luciferase reporter, 72 h; stronger effect = lower value. activity change, negative = inhibition, % at 57.5 µM. hit rate 4.5% among 410,000. AID 1259415, 2018; in the data active means activity change below about -60%; inconclusive means no clear call, values can overlap the other calls; inactive means above about -39%; further: on the % scale 0 is the no-effect control and ±100 the full control effect
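Steps: HFFs plated, 16 h 37C; compounds added; HCMV-luciferase added to MOI 1 PFU/cell; 72 h 37C; OneGlo reagent, 5 min room temperature; luminescence read, normalized to controls.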
Sm TGR inh: qHTS Assay for the Inhibitors of Schistosoma Mansoni Peroxiredoxins; Schistosoma mansoni thioredoxin glutathione reductase (TGR), Q962Y6; purified TGR, DTNB reduction, TNB absorbance 405 nm; hit rate 3% among 360,000; Potency, µM (series often up to 114 µM), for inactives: top-dose activity change, negative = inhibition, hits mostly inhibitors; further: potency means the concentration at half of the fitted maximal effect; on the % scale 0 is the no-effect control and ±100 the full control effect; nearly all actives have a fitted effect of over 60% in size
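Kinetic colorimetric format: TGR-catalysed, NADPH-driven DTNB reduction monitored via TNB absorbance. Enzyme dispensed at 20 nM; compound exposure 15 min at room temperature before reaction start.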
SARS PLpro yeast: qHTS of Yeast-based Assay for SARS-CoV PLP | S. cerevisiae expressing SARS-CoV PLpro, growth rescue | Potency, µM (top dose mostly 32.9 µM), for the others: at the top dose activity, positive = growth rescue, most hits filed as activators | hit rate 0.19% among 330,000; calls by dose curve; further: potency means the concentration at half of the fitted maximal effect; 0% is about no effect; nearly all actives have a fitted effect of over 55% in size
HCV inhibitor: qHTS Assay for Inhibitors of Hepatitis C Virus (HCV). Huh7.5.1 HCVcc-Cre infection, luciferase reporter, 44 h. Potency, µM (top dose mostly 41.8 µM), for the others: at the highest dose activity change, negative = inhibition, most hits filed as inhibitors. hit rate 3.4% among 340,000; further: potency means the concentration at half of the fitted maximal effect; on the % scale 0 is the no-effect control and ±100 the full control effect
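Cells (1,000/well) were plated 4 h before compound, then infected with HCVcc-Cre virus (~0.5 moi). After 44 h further culture, infection was read as luciferase luminescence following a 15 min substrate incubation at room temperature.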
* hit, by the source's call; ? = inconclusive; . = not tested or not shown; [ ] = dose if it differs, or a comment. Compounds with a hit are over-represented: about 15% of the library has one in this group of screens. Unless noted, the call rests on the fitted dose curve; in most records, active means well fitted curve in the direction sought with a large enough effect; inconclusive means small, poorly fitted or top-dose-only effect, or another doubt; inactive means no such curve, though single readings can be large; an effect the other way counts as inactive or inconclusive.

SMILES | Pf growth 96h | Pf growth 48h | HCMV antiviral | Sm TGR inh | SARS PLpro yeast | HCV inhibitor
CCCCn1c(SC(C)C(=O)NCC2CCCO2)nc2cc(C(=O)OC)ccc2c1=O (centres undefined) | 8.28µM* | 5.86µM* | -23.5 | 0.3% | -1.7% | ?
C#CCNC(=O)C1=C[C@H](c2csc3ccccc23)C[C@H](OCc2ccc(CO)cc2)O1 | ? | ? | -21.4 | 0.0% | -0.7% | ?
COc1ccc(Br)cc1CN1CCC(N2CCCC2)CC1 | ? | 9.28µM* | -9.7 | 1.2% | 2.8% | ?
CCc1c(C)nc2cc(-c3cccc(Br)c3)[nH]n2c1=O | 0.0% | ? | 24.0 | -0.3% | 0.2% | ?
Nc1cccnc1Oc1ccc(F)cc1 | 18.4% | 1.2% | ? | 1.9% | -1.2% | 4.1%
CC(=O)Oc1ccc(C23c4ccccc4C2(OC(C)=O)c2cc(OC(C)=O)ccc23)cc1 (centres undefined) | . | . | -70.0* | . | . | 11.2µM*
Cc1ccc(OCCN2CCN(C(=O)CCC(=O)Nc3nnc(C(C)C)s3)CC2)cc1 | 2.94µM* | 10.4µM* | -84.0* | -6.1% | 12.5% | ?
CC(C)(C)OC(=O)N[C@H](/C=C/c1ccccc1)C(=O)OC(C)(C)C | ? | ? | 6.6 | -15.8% | 0.5% | 14.2%
Cc1cccn2c(Nc3ccccc3)c(-c3ccccn3)nc12 | ? | ? | -66.2* | 12.6% | 0.1% | -7.0%
CC(=O)c1ccc2c(c1)C1C=CCC1C(c1ccncc1)N2 (centres undefined) | 132.0% | -9.2% | 14.2 | ? | -1.8% | -20.0%
COc1cc(OC)c(NC(=S)NCc2ccc(F)cc2)cc1Cl | 34.7% | -12.7% | -15.3 | -4.5% | 0.3% | ?
CC(C)N=C(NS(=O)(=O)NC(=O)c1ccccc1)c1ccccc1 | 28.0% | 15.4% | -27.6 | -5.5% | 1.7% | 24.5%
CCN(CC)C(=O)C1=C(C)NC(=S)NC1c1cn(-c2ccccc2)nc1-c1ccc(Cl)cc1 (centres undefined) | ? | 4.15µM* | 0.9 | 4.9% | 4.3% | -3.5%
CCCc1cc(-c2[nH]ncc2-c2ccc(C(=O)OCC)o2)c(O)cc1O | 7.1% | 6.57µM* | -62.0* | ? | 4.6% | ?
NNc1nc(Nc2ccc([N+](=O)[O-])cc2)nc(N2CCCCCC2)n1 | 68.7% | 4.15µM* | 13.0 | -19.1% | -1.6% | -14.1%
CSc1ccc(-c2nc(CSCC(=O)N3CCOCC3)c(C)o2)cc1 | ? | 41.4% | -74.2* | 7.7% | -0.8% | ?
COc1ccc(OCCCC(=O)Nc2nccs2)cc1 | ? | ? | ? | 0.7% | -0.1% | -13.2%
CCOC(=O)c1ccc(NC(=O)C2=C(C)Nc3nc(SCc4ccc(Cl)cc4)nn3C2c2ccc(OC)cc2)cc1 (centres undefined) | . | . | 3.8 | 10.4% | . | .
Cc1nc(N)sc1-c1csc(Nc2cccc(C(=O)O)c2)n1 | 155.6% | 14.0% | 18.8 | ? | 3.0% | 11.6%
COc1ccc(NC(=O)Cn2nnc3sc4c(c3c2=O)CC(C)(C)OC4)cc1 | 15.8% | 12.3% | -14.2 | -12.0% | -0.2% | -22.2%
CC1(C)CC(=O)C(N=Nc2cccc([N+](=O)[O-])c2)=C(O)C1 | 33.4% | 9.4% | 9.7 | ? | -4.8% | 0.5%
COc1ccc(C(=O)CCC(=O)N2CCN(c3ccc(C)cc3)C(C)C2)cc1 (centres undefined) | 9.28µM* | -15.6% | -25.4 | 8.8% | -11.3% | ?
O=C(C1CCCN1S(=O)(=O)c1cccc2nsnc12)N1CCN(c2ccc(F)cc2)CC1 (centres undefined) | -10.5% | ? | -65.9* | -8.0% | ? | -3.5%
COc1ccc(-c2ccc(CCC(=O)O)n2CC(=O)Nc2cccc(Cl)c2C)cc1 | . | . | -6.3 | -29.7% | . | .
Cc1ccc2c(C(=O)CCl)c(C)[nH]c2c1 | -0.9% | 1.2% | -33.7 | 1.41µM* | 1.9% | ?
SMILES | Pf growth 96h | Pf growth 48h | HCMV antiviral | Sm TGR inh | SARS PLpro yeast | HCV inhibitor
Cc1cc(C)c(O)c(NC(=S)NC(=O)Cc2ccccc2)c1 | ? | ? | 14.9 | 11.3% | -9.0% | -11.8%
CCCCNC(=O)c1ccc2c(=O)n(CCCOCC)c(=S)[nH]c2c1 | 40.5% | 49.1% | -4.9 | 6.9% | 3.5% | 5.7%
COc1ccc(NC(=O)CSc2nc3c(c(=O)n2-c2ccccc2)SCC3)c(OC)c1 | -1.9% | -3.2% | -14.5 | 25.1µM* | 2.9% | 0.7%
CC12CCC(=O)N1C(C(=O)Nc1cccc(S(=O)(=O)N3CCCCCC3)c1)CS2 (centres undefined) | 13.1µM* | -13.4% | -5.3 | -9.2% | 5.4% | ?
COc1ccccc1NC(=O)Cn1c(C)nc2c(sc(=S)n2Cc2ccco2)c1=O | ? | -8.5% | 13.5 | -27.2% | 10.6% | 12.6µM*
O=C(OCC(=O)N1CCN(C(=O)c2ccco2)CC1)c1cc(-c2ccco2)nc2ccccc12 | ? | 53.3% | 94.3 | 5.01µM* | -8.4% | 26.0%
N/C(=N\OC(=O)c1ccc(Cl)cc1Cl)c1ccc(Cl)cc1 | -94.1% | 347.3% | ? | -2.3% | -31.5% | 5.3%
O=S(=O)(N1CCCCC1)n1nnc2cc3ccccc3cc21 | . | . | 30.2 | . | . | .
CCc1ccc2[nH]c(=O)c(C(c3nnnn3Cc3ccccc3)N3CCOCC3)cc2c1 (centres undefined) | -44.9% | -2.0% | 23.2 | -0.3% | ? | 22.4%
CCCN(CC1CCCO1)C(=O)c1cc(COc2ccc(F)cc2F)on1 (centres undefined) | 11.7µM* | 14.4% | 0.7 | -0.9% | -0.9% | .
CCOc1ccc(-n2c(SCC(=O)Nc3ccc(OC)cc3OC)nc3c(c2=O)SCC3)cc1 | 1.2% | ? | -24.2 | -12.3% | 5.6% | ?
O=C(NCC1CCCO1)C1CCN(S(=O)(=O)c2ccc(Br)cc2)CC1 (centres undefined) | 3.8% | 1.1% | 31.2 | -2.5% | -0.2% | 13.4%
CCc1nc2ccccc2c(NC(=O)CN2CCC(C)CC2)c1C | 7.38µM* | -7.2% | -12.7 | 2.4% | 5.5% | 8.1%
Cc1ccc(S(=O)(=O)N/N=C\c2cn(CC(N)=O)c3ccccc23)cc1 | ? | 25.7% | 44.5 | 1.5% | 2.1% | 6.7%
O=C(CNc1cccc(S(=O)(=O)N2CCCC2)c1)Nc1ccc(F)cc1F | 9.28µM* | 8.28µM* | -18.9 | -5.7% | -0.9% | ?
C=CCn1c(O)c(C(C)=NCCN2CCCCC2)c(=O)[nH]c1=O | 8.1% | . | 55.2 | 14.1µM* | 3.0% | 17.0%
C/C(=N\NC(=O)C1CC1(c1ccccc1)c1ccccc1)c1cccc([N+](=O)[O-])c1 (centres undefined) | ? | -0.1% | -14.5 | -13.2% | 0.6% | ?
COc1ccc(-n2ncc3c2CC(C)(C)CC3NC(=O)Cc2nonc2C)cc1 (centres undefined) | 22.2% | -21.7% | ? | -12.2% | 3.6% | -24.7%
CC(C)NC(=O)COC(=O)/C=C/c1ccco1 | 5.4% | 10.9% | 2.4 | 50.1µM* | -5.6% | 10.8%
O=c1[nH]n2c(=O)c3c([nH]c2c1N=Nc1cccc(C(F)(F)F)c1)CCCC3 | ? | 13.1µM* | 18.8 | -4.2% | 0.4% | 6.9%
Cc1ccccc1-c1cnc(C(O)c2ccc(F)c(F)c2)[nH]1 (centres undefined) | . | . | 51.7 | . | . | .
